Several values for one entry are separate records, joined by “and”; a condition that tells them apart may be missing. Equal entries are not always repeated. Results filed as inconclusive are left out. Where a structure was tested more than once in an assay, its records may differ in their call. Activity calls are given as the source filed them. Unless noted, calls come from the whole dose curve.
How the values were obtained:
[1] = target: Gonadotropin-releasing hormone receptor (Homo sapiens) (UniProt P30968); test: Human gonadotropin-releasing hormone receptor (GnRHR) small molecule agonists, calcium flux assay in GnRHR-HEK293 cells (AID 1920063); note: nearly all actives have a fitted effect of over 35% in size
Procedure, shortened: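 Fluorescence kinetics (480 nm excitation, 540 nm emission; 3 min, 1 s steps) report calcium mobilisation in human GnRHR-HEK293 cells in agonist mode. Dye incubation: 1 h, 37 C.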

[2] = G protein-coupled receptor (GPCR) small molecule agonists, calcium flux assay: HEK293 wild type cell line counter screen (AID 1920065)
Procedure, shortened: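 Readout: fluorescence at 480 nm excitation/540 nm emission, sampled at 1 s intervals for 3 min. Cells had been cultured 18 h, then dye-loaded 1 h at 37 C before compound or ATP addition.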

[3] = p53 small molecule agonists, cell-based qHTS assay with human liver microsomes (AID 1963577);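 note: p53 response element beta-lactamase reporter cells with liver microsomes plus NADPH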
Procedure, shortened: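 16 h, 37 C exposure of p53RE-bla cells to compounds with human liver microsomes and NADPH (0.5 mg/mL final each); detection via LiveBLAzer mixture, 2 h dark at room temperature.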

[4] = p53 small molecule agonists, cell-based qHTS assay with human liver microsomes: qHTS cell viability counter screen (AID 1963579); note: nearly all actives have a fitted effect of over 45% in size; note: potency is the fitted concentration of half-maximal effect
Procedure, shortened: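 In this multiplexed counter screen, the reporter plates were subsequently treated with CellTiter-Glo so that cell viability, reflected by luminescence, could be recorded for p53RE-bla cells dosed 16 h with compounds under microsomal activation (HLM and NADPH).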

[5] = p53 small molecule agonists, cell-based qHTS assay with rat liver microsomes: qHTS cell viability counter screen (AID 1963580); note: nearly all actives have a fitted effect of over 45% in size; note: potency is the fitted concentration of half-maximal effect
Procedure, shortened: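 In HCT-116 cells carrying a p53 response element-bla reporter, compounds were metabolically activated in situ by rat liver microsomes with NADPH over 16 h. Cell ATP content then served as the cytotoxicity measure.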

[6] = p53 small molecule agonists, cell-based qHTS assay: qHTS cell viability counter screen (AID 1963581); note: nearly all actives have a fitted effect of over 45% in size
Procedure, shortened: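 In the same plates used for the p53 bla reporter, HCT-116 cells given compounds for 16 h at 37 C received CellTiter-Glo; luminescence was recorded 30 min later at room temperature.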

[7] = target: Beta-2 adrenergic receptor (Homo sapiens) (UniProt P07550); test: Adrenergic beta2 receptor (ADRB2) small molecule antagonists, cell-based qHTS assay (AID 1963592); note: series mostly up to about 92 µM; nearly all actives have a fitted effect of over 50% in size
Procedure, shortened: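 Cells (CHO, stable ADRB2 overexpression) incubated 18-20hr at 37C; compounds added from DMSO; agonist mix (1nM isoproterenol, 100uM IBMX, 25uM Ro-20-1724) added; 0.5hr RT; d2-cAMP and anti-cAMP-cryptate added; 1hr RT; 665/615 nm read.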

[8] = target: Beta-2 adrenergic receptor (Homo sapiens) (UniProt P07550); test: Adrenergic beta2 receptor (ADRB2) small molecule agonists, cell-based qHTS assay (AID 1963593);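 note: CHO cells stably overexpressing human ADRB2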
Procedure, shortened: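 CHO cells stably over-expressing ADRB2 were plated overnight at 37C, then dosed with compounds plus a stimulation mix containing 100uM IBMX and 25uM Ro-20-1724 for 0.5hr at room temperature. cAMP was measured by HTRF competition, 1hr.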

[9] = target: D(2) dopamine receptor (Homo sapiens) (UniProt P14416); test: Dopamine D2 receptor (DRD2) small molecule agonists, cell-based qHTS assay (AID 1963594); note: nearly all actives have a fitted effect of over 35% in size; note: potency is the fitted concentration of half-maximal effect
Procedure, shortened: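 HEK293 cells stably expressing DRD2 were cultured 24 h at 37 C, then given Ro20-1724 (0.1 mM final) and compounds for 10 min at room temperature. NKH477 (200nM) was then added for 30 min. cAMP was read by HTRF.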

[10] = target: 5-hydroxytryptamine receptor 2A (Homo sapiens) (UniProt P28223); test: 5-hydroxytryptamine receptor 2A (HTR2A) small molecule antagonists, cell-based qHTS assay (AID 1963586); note: nearly all actives have a fitted effect of over 45% in size; note: potency is the fitted concentration of half-maximal effect
Procedure, shortened: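 Antagonist-mode intracellular calcium assay: DOI (4 nM) added after 5 min compound pre-incubation at room temperature to dye-loaded HTR2A-CHO cells. Fluorescence followed for 3 min, sampled every second.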

[11] = target: Muscarinic acetylcholine receptor M1 (Homo sapiens) (UniProt P11229); test: Cholinergic receptor muscarinic 1 (CHRM1) small molecule antagonists, cell-based qHTS assay (AID 1963588); note: nearly all actives have a fitted effect of over 40% in size
Procedure, shortened: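 CHRM1-CHO calcium-flux assay, antagonist mode. Cells were seeded 18 h, dye-loaded 1 h at 37 C and given compound for 5 min at RT, then acetylcholine was added at 50nM. FDSS fluorescence was read 3 min; 15 concentrations, three runs.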

[12] = target: Muscarinic acetylcholine receptor M1 (Homo sapiens) (UniProt P11229); test: Cholinergic receptor muscarinic 1 (CHRM1) small molecule agonists, cell-based qHTS assay (AID 1963589); note: nearly all actives have a fitted effect of over 35% in size
Procedure, shortened: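 Each compound was tested at 15 concentrations across three independent runs on dye-loaded CHO cells stably expressing human CHRM1, reading intracellular calcium fluorescence kinetically at 1 sec intervals.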

[13] = target: KiSS-1 receptor (Homo sapiens) (UniProt Q969F8); test: Human kisspeptin (KISS1R) small molecule agonists, calcium flux assay in KISS1R-HEK293 cells (AID 1920064; active = well fitted activation curve with a large enough effect in the repeat runs)
Procedure, shortened: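 Measures KISS1R agonism through calcium-sensitive dye fluorescence in stably transfected HEK293 cells, read for 3 min after pin-tool compound delivery; 15-point titrations in triplicate.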

[14] = p53 small molecule agonists, cell-based qHTS assay with rat liver microsomes (AID 1963578)
Procedure, shortened: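 With rat liver microsomes and NADPH present (0.5 mg/mL final each), p53RE-bla cells are treated with compound for 16 h at 37 C. LiveBLAzer detection mixture is then applied for 2 h at room temperature in the dark.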

[15] = p53 small molecule agonists, cell-based qHTS assay (AID 1963582; active = well fitted activation curve with a large enough effect in the signal ratio in the repeat runs, not every such curve was filed as active; the % refers to the signal ratio; note: potency is the fitted concentration of half-maximal effect)
Procedure, shortened: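 Compounds are pin-transferred in DMSO onto p53RE-bla cells and incubated 16 h at 37 C. The B/G FRET beta-lactamase substrate is then applied for 2 h at RT and fluorescence recorded.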

[16] = target: 5-hydroxytryptamine receptor 2A (Homo sapiens) (UniProt P28223); test: 5-hydroxytryptamine receptor 2A (HTR2A) small molecule agonists, cell-based qHTS assay (AID 1963587); note: nearly all actives have a fitted effect of over 30% in size; note: potency is the fitted concentration of half-maximal effect
Procedure, shortened: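 HTR2A-CHO cells, plated 18 h at 37 C/5% CO2, dye-loaded 1 h at 37 C; compounds in DMSO added by pin tool (agonist mode). Intracellular calcium flux read as kinetic fluorescence on FDSS over 2 min at 1 s intervals.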

[17] = cAMP Responsive Elements (CRE) small molecule agonists, cell-based qHTS assay (AID 1963590)
Procedure, shortened: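 Cell line: CRE-bla HEK 293T; medium DMEM/10% dialyzed FBS/0.1 mM NEAA/1 mM pyruvate/25 mM HEPES; 3 h compound exposure; beta-lactamase FRET readout after 2 h substrate loading at RT.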

[18] = cAMP Responsive Elements (CRE) small molecule antagonists, cell-based qHTS assay (AID 1963591; active = well fitted inhibition curve with a large enough effect in the signal ratio in the repeat runs, not every such curve was filed as active; the % refers to the signal ratio)
Procedure, shortened: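 Inhibition of NKH477-driven (0.25 uM final) CRE-beta-lactamase signal in HEK293T cells, 3 h compound exposure at 37 °C, detected by FRET substrate fluorescence.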

[19] = target: D(2) dopamine receptor (Homo sapiens) (UniProt P14416); test: Dopamine D2 receptor (DRD2) small molecule antagonists, cell-based qHTS assay (AID 1963595; active = well fitted inhibition curve with a large enough effect in the signal ratio in the repeat runs, with a control signal flat; the % refers to the signal ratio; note: potency is the fitted concentration of half-maximal effect)
Procedure, shortened: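 Antagonism was scored as restored cAMP in HEK293-DRD2 cells. These cells were stimulated with 200 nM NKH477 and 12 nM quinpirole for 30 min at room temperature, in the presence of 0.1 mM Ro20-1724.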
% is set by controls: 0 for no effect and ±100 for the full control effect.

Chain of D(2) dopamine receptor (Homo sapiens) (P14416 whole entry, looked up): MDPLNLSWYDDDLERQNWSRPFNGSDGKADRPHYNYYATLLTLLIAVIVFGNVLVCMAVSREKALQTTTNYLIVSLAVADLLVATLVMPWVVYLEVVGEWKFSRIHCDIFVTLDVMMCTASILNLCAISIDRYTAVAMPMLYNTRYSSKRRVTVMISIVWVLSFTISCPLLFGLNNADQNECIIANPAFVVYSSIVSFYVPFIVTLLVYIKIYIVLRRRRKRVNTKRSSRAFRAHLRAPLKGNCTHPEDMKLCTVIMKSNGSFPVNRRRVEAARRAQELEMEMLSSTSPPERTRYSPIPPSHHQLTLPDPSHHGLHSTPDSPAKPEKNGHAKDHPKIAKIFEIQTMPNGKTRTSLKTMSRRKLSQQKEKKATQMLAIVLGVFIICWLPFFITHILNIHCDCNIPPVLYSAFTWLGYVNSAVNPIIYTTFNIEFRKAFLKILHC
Chain of Muscarinic acetylcholine receptor M1 (Homo sapiens) (P11229 whole entry, looked up): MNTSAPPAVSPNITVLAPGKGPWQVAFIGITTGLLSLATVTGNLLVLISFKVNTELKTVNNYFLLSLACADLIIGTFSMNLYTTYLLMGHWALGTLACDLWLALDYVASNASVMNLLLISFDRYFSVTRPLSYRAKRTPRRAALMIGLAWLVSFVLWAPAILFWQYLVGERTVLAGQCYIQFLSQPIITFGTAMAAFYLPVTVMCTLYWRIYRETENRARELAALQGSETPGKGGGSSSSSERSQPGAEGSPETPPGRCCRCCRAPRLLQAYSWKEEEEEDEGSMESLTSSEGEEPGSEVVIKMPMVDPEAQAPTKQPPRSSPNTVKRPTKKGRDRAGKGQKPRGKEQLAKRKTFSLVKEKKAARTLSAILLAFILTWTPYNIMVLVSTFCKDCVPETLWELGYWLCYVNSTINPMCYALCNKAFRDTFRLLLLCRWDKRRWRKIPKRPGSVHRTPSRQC
Chain of 5-hydroxytryptamine receptor 2A (Homo sapiens) (P28223 whole entry, looked up): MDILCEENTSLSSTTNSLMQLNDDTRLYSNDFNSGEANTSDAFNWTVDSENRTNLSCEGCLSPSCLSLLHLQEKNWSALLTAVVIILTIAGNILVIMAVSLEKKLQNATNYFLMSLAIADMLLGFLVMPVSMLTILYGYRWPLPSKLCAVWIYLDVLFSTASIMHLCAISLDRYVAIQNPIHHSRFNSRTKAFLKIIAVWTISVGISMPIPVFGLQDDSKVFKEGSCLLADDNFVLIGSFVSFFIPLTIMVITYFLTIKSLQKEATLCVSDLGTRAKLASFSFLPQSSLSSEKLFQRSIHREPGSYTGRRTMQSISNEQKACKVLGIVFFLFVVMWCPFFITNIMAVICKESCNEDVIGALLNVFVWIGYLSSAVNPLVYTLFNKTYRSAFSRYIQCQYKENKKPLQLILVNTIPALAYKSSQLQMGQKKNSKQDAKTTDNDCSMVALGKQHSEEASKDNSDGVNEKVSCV
Chain of Gonadotropin-releasing hormone receptor (Homo sapiens) (P30968 whole entry, looked up): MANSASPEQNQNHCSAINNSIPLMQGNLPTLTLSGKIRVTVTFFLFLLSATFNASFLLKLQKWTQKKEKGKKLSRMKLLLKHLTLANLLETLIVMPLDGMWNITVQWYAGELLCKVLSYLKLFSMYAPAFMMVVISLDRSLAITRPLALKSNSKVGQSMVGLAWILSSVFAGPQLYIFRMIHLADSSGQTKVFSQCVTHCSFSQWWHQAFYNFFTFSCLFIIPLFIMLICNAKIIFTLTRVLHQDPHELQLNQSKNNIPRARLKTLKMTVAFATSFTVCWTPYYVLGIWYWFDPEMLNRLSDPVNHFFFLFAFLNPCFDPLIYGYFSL
Chain of KiSS-1 receptor (Homo sapiens) (Q969F8 whole entry, looked up): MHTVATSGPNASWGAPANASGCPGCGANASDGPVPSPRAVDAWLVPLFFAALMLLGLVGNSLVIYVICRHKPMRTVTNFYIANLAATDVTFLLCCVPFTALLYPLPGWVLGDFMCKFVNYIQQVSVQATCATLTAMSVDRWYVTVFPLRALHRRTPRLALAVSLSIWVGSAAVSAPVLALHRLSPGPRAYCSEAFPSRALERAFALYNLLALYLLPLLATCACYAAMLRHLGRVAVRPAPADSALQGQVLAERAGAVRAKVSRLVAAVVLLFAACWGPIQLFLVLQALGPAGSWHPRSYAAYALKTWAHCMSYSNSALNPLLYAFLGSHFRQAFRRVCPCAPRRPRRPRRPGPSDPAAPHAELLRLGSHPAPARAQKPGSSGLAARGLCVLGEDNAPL
Chain of Beta-2 adrenergic receptor (Homo sapiens) (P07550 whole entry, looked up): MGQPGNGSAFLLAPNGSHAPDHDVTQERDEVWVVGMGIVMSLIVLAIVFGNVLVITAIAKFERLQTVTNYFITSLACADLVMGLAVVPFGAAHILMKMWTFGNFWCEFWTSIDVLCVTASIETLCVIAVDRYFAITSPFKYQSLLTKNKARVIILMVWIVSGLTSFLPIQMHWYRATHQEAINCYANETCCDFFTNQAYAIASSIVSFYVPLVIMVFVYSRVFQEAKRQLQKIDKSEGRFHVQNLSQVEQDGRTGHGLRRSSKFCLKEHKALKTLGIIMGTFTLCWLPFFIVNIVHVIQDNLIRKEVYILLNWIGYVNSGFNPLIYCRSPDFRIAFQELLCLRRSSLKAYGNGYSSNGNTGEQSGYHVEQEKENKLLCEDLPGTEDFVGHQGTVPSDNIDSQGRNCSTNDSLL

CN(C/C=C/C#CC(C)(C)C)Cc1cccc2ccccc12
inactive: Potency [1] | Potency [2] | Potency [3] | Potency [4] | Potency [5] | Potency [6] | Potency [7] | Potency [8] | Potency [9]

Nc1ccc(N)c([N+](=O)[O-])c1
inactive: Potency [10] | Potency [11] | Potency [12]

c1ccc(-c2nc3ccccc3[nH]2)cc1
inactive: Potency [13] | Potency [2] | Potency [14] | Potency [4] | Potency [15] | Potency [10] | Potency [16] | Potency [11] | Potency [12] | Potency [17] | Potency [18] | Potency [7] | Potency [9] | Potency [19]

CCN(CC)CCCC(C)Nc1c2ccc(Cl)cc2nc2ccc(OC)cc12 (stereo unspecified)
inactive: Potency [13] | Potency [4] | Potency [6]
active: Potency [15] 19.9 µM

CC(C)c1c(C(=O)Nc2ccccc2)c(-c2ccccc2)c(-c2ccc(F)cc2)n1CC[C@@H](O)C[C@@H](O)CC(=O)O
inactive: Potency [1] | Potency [6] | Potency [7] | Potency [9] | Potency [19]

O=C1CN(/N=C/c2ccc([N+](=O)[O-])o2)C(=O)N1
inactive and 68.6 µM (active): Potency [9]
inactive: Potency [13] | Potency [2] | Potency [6] | Potency [7] | Potency [8]

CCCCCCCC1CCC(=O)O1 (stereo unspecified)
inactive: Potency [16] | Potency [11] | Potency [12] | Potency [7] | Potency [8] | Potency [19]

CCCCCCCCCCCCCCOS(=O)(=O)O
active: Potency [16] 43.6 µM
inactive: Potency [1] | Potency [2] | Potency [3] | Potency [14] | Potency [4] | Potency [5] | Potency [15] | Potency [11] | Potency [12] | Potency [17] | Potency [18] | Potency [7] | Potency [8] | Potency [9] | Potency [19]

C[N+]1(C)CCC(OC(=O)C(O)(c2ccccc2)C2CCCC2)C1 (stereo unspecified)
inactive: Potency [13] | Potency [2] | Potency [6] | Potency [15] | Potency [10] | Potency [16] | Potency [12] | Potency [17] | Potency [18] | Potency [7] | Potency [9] | Potency [19]

O=C(O)CN(CCN(CC(=O)O)CC(=O)O)CC(=O)O
inactive: activation [13] -1.01% [at 2.72 µM] | activation [2] 0.597% [at 2.04 µM] | activation [3] -9.46% [at 2.33 µM] | activation [14] -7.74% [at 2.33 µM] | activity change, negative = cytotoxicity [4] -15.2% [at 2.33 µM] | activity change, negative = cytotoxicity [6] 1.99% [at 2.33 µM] | activation [15] -4.53% [at 2.33 µM] | activity, negative = inhibition [10] -0.852% [at 2.12 µM] | activation [16] -0.659% [at 2.65 µM] | activity, negative = inhibition [11] 37.7% [at 2.17 µM] | activation [12] -0.34% [at 2.72 µM] | activation [17] 0.14% [at 3.27 µM] | activity change, negative = inhibition [18] 1.65% [at 3.27 µM] | activity change, negative = inhibition [7] 4.71% [at 3.27 µM] | activation [8] 11.4% [at 3.27 µM] | activation [9] 2.74% [at 3.27 µM] | activity change, negative = inhibition [19] 8.25% [at 3.28 µM]

NC(N)=N/N=C/c1c(Cl)cccc1Cl
inactive: Potency [13] | Potency [2] | Potency [3] | Potency [14] | Potency [6] | Potency [15] | Potency [17] | Potency [18] | Potency [7] | Potency [8] | Potency [9] | Potency [19]

OC(CN1CCC(Cc2ccc(F)cc2)CC1)c1ccc(Cl)cc1 (stereo unspecified)
active: Potency [10] 1.63 µM
inactive: Potency [13] | Potency [2] | Potency [3] | Potency [14] | Potency [4] | Potency [5] | Potency [6] | Potency [12] | Potency [17] | Potency [18] | Potency [9] | Potency [19]

CCCC[N+](C)(CCCC)CCCC
inactive: Potency [13] | Potency [2] | Potency [4] | Potency [5] | Potency [6] | Potency [10] | Potency [16] | Potency [11] | Potency [12] | Potency [17] | Potency [7] | Potency [9] | Potency [19]

O=C(O)COCCN1CCN(C(c2ccccc2)c2ccc(Cl)cc2)CC1 (stereo unspecified)
inactive: Potency [13] | Potency [2] | Potency [6] | Potency [15] | Potency [10] | Potency [11] | Potency [12] | Potency [17] | Potency [18] | Potency [7] | Potency [8] | Potency [9] | Potency [19]

CC(=O)N(C)C
inactive: Potency [10] | Potency [16] | Potency [11] | Potency [12] | Potency [7] | Potency [9] | Potency [19]

CN(C)CCOC(c1ccccc1)c1ccccc1
inactive: Potency [1] | Potency [6] | Potency [17] | Potency [18] | Potency [7] | Potency [9] | Potency [19]

C[C@@H](O[C@H]1OCCN(Cc2n[nH]c(=O)[nH]2)[C@H]1c1ccc(F)cc1)c1cc(C(F)(F)F)cc(C(F)(F)F)c1
inactive: Potency [1] | Potency [2] | Potency [3] | Potency [4] | Potency [5] | Potency [15] | Potency [11] | Potency [7] | Potency [9] | Potency [19]

C[C@H]1O[C@@H](O[C@H]2[C@@H](O)C[C@H](O[C@H]3[C@@H](O)C[C@H](O[C@H]4CC[C@@]5(C)[C@H](CC[C@@H]6[C@@H]5C[C@@H](O)[C@]5(C)[C@@H](C7=CC(=O)OC7)CC[C@]65O)C4)O[C@@H]3C)O[C@@H]2C)C[C@H](O)[C@@H]1O
inactive: Potency [1] | Potency [2] | Potency [7] | Potency [8] | Potency [9] | Potency [19]
active: Potency [4] 0.0903 µM | Potency [5] 205 nM and 90.3 nM

O=[N+]([O-])c1cc([N+](=O)[O-])c2ccc(S(=O)(=O)O)cc2c1O
inactive: Potency [2] | Potency [4] | Potency [5] | Potency [6]

CS(=O)(=O)c1ccc([C@@H](CC2CCCC2)C(=O)Nc2cnccn2)cc1Cl
inactive: Potency [10] | Potency [16] | Potency [11] | Potency [12] | Potency [7] | Potency [8] | Potency [9] | Potency [19]

CC(C)(C(=O)O)c1ccc(C(O)CCCN2CCC(C(O)(c3ccccc3)c3ccccc3)CC2)cc1 (stereo unspecified)
inactive: Potency [13] | Potency [2] | Potency [6] | Potency [15] | Potency [17] | Potency [7] | Potency [9] | Potency [19]

CC(CN(C)C)CN1c2ccccc2CCc2ccccc21 (stereo unspecified)
active: Potency [19] 23.7 µM
inactive: Potency [13] | Potency [2] | Potency [3] | Potency [14] | Potency [4] | Potency [5] | Potency [16] | Potency [11] | Potency [12] | Potency [9]

Source: PubChem BioAssay (Tox21)
